# In the supplement of paper PMC10338343:
# ± gives the standard deviation.
# Tested on: MILI (PIWIL2) piRISC loaded with L1MC piRNA (26 nt)
# Assay: pre-steady-state target cleavage rate (min^-1); guide: L1MC piRNA 5'p-UAACUAAAUACUAUGCAAGCUGUAGG; MIWI and MILI are mouse PIWI proteins and EfPiwi is from a freshwater sponge; tags in brackets are library labels; higher = faster piRNA-guided slicing of the target
# Outline: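 Reactions were run for 0–8 or 0–960 min at 33 °C in HEPES–potassium acetate buffer, combining 1 nM active affinity-purified piRISC with one synthetic guide, […] transcribed, DNA-blocked target RNA library and, in some cases, 500 nM GTSF1 partner protein. Sequencing of uncleaved targets followed, with normalisation to depth and to weakly complementary targets. Three trials were pooled, k3 was capped at 0.0001 min^-1, and the pre-steady-state cleavage rate was taken from a burst-and-steady-state fit.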
# [1] = auxiliary factor: 500 nM mouse GTSF1
# [2] = auxiliary factor: none (no GTSF1)
# 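Also: 1 nM active piRISC with 0.1 nM target library at 33 °C single turnover.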
Sequence,pre-steady-state target cleavage rate [1],pre-steady-state target cleavage rate [2]
UCCUGGAUCAGCAUGCAUAGUAUUUUGUUA,0.16 ± 0.021,0.00405 ± 0.0024
UCCUGGAUGUCGAAGCAUAGUAUUUAGUUG [g2:g16:cont:t1G],0.0225 ± 0.0063,0.00543 ± 0.0019
UCCUCCUAGAGCUUGCAAAGUAUUUAGUUA,0.14 ± 0.0099,0.00516 ± 0.002
UCCUGGAUGUCGAAGUAUAGUAUUUAGUUA,0.0142 ± 0.004,0.00325 ± 0.002
UCCUGGAUGAGCUUGCUUAGUAUAUAGUUA,0.103 ± 0.02,0.00937 ± 0.0029
UCCUGGAUGAGCUUGGAAAGUAUUUAGUUA,0.0843 ± 0.011,0.00571 ± 0.0018
UCCUGGAUGUCCAUGCAUAGUUUUUAGUUA,0.0166 ± 0.0043,0.00362 ± 0.0023
UCCUGGAACAGCUUGCAUAGAUUUUAGUUA,0.0289 ± 0.0057,0.003 ± 0.0026
UCCUGGUACAGCAUGCAUAGUAUUUACUUA,0.0914 ± 0.025,0.00419 ± 0.0038
UCCUGGAUCAGCUUGCAAUGUAUUUAGUAA,0.0826 ± 0.014,0.00611 ± 0.0022
UCCUGCUACACCAUGCAUAGUAUUUAGUUA,0.223 ± 0.015,0.00794 ± 0.0027
UCCUCCUACAGCUUGCUAGUAUUUAGUUA,0.037 ± 0.013,0.00462 ± 0.0021
UCCUGGAUGUCGUUGCAUAGUUAUUUAGUUA,0.00477 ± 0.0039,0.00324 ± 0.003
UCCUGGAUCAGCUUGCAAAGUAUUUACUUA,0.0828 ± 0.013,0.00392 ± 0.0024
UCCUGGAUGUCCUUGCAUACUUUUUAGUUA,0.00626 ± 0.004,0.0024 ± 0.0022
UCCUGGAUGUCCUUGCAAAGUAUUUAGUUA,0.0392 ± 0.0098,0.00687 ± 0.002
UCCUGGAUGUCGAUGCAUAGUAUUUAGUUC [g2:g17:cont:t1C],0.0657 ± 0.0091,0.00831 ± 0.0023
UCCUGGAUGUCGAAGCAUAGUGUUUAGUUA,0.0115 ± 0.0044,0.00454 ± 0.0019
UCCUGCUACAGCUUGCAUUCUAUUUAGUUA,0.0454 ± 0.0087,0.00339 ± 0.0024
UCCUGGAUGUCGUUGCAUAUUAUUUAGUUA,0.0246 ± 0.0061,0.00364 ± 0.0023

Sequence,pre-steady-state target cleavage rate [1],pre-steady-state target cleavage rate [2]
UCCUGGAUGUCCUAGCAUAGUUUUUAGUUA,0.0106 ± 0.0049,0.00512 ± 0.0022
UCCUCCUACAGCUUGAUAGUAUUUAGUUA,0.147 ± 0.014,0.00404 ± 0.0022
UCCUGGAUGAGCAUGCAUAGUAAUUAGUUA,0.156 ± 0.021,0.00824 ± 0.0028
UCCUGGAUCAGCUUGGUUAGUAUUUAGUUA,0.209 ± 0.016,0.0137 ± 0.0033
UCCUGGAACAGCUUGCAAUGUAUUUAGUAA,0.0829 ± 0.011,0.00326 ± 0.0026
UCCUGGAUGACCUUGCAUACUAUUUAGUUA,0.062 ± 0.019,0.00358 ± 0.0034
UCCUGGAUGUCGUUGCGUAGUAUUUAGUUA,0.0164 ± 0.0059,0.00779 ± 0.0026
UCCUGGAUGAGGUUGCUUAGUAUUUAGUUA,0.12 ± 0.01,0.0107 ± 0.0022
UCCUGGAUCAGCUUGCUUAGUAUUUACUUA,0.203 ± 0.025,0.00642 ± 0.0022
UCCUGGAUCAGGAAGCAUAGUAUUUAGUAA,0.0716 ± 0.014,0.00297 ± 0.0022
UCCUGGAUGUGCUUGGUAAGUAUUUAGUUA,0.00666 ± 0.0036,0.00551 ± 0.0023
UCCUGCUACAGCAAGCAUAGUAUUUAGUAA,0.281 ± 0.026,0.00383 ± 0.0032
UCCUGGUACAGCUUCGUUAGUAUUUAGUAA,0.165 ± 0.04,0.00388 ± 0.0027
UCCUGGAUGUGCUAGCUUAGUAUUUAGUUA,0.0596 ± 0.0098,0.00453 ± 0.0023
UCCUGGAUCAGGUUGCAUUGUAUUUAGUUA,0.115 ± 0.0091,0.00671 ± 0.0024
UCCUGGAUGUCGAUGCAUAGUAUUUACGUUA,0.158 ± 0.033,0.00337 ± 0.0029
UCCUGCUUGUGCUUGCAUAGUAUUUAGUUA,0.13 ± 0.017,0.00616 ± 0.0025
UCCUCCUACUAGCUUGCAUAGUAUUUAGUUA,0.13 ± 0.013,0.00589 ± 0.002
UCCUGGUACAGCAUGCUUAGUAUUUAGUUA,0.208 ± 0.025,0.0118 ± 0.0026
UCCUGGAUGUCCUUGCUUACUAUUUAGUUA,0.016 ± 0.0064,0.00305 ± 0.0023

Sequence,pre-steady-state target cleavage rate [1],pre-steady-state target cleavage rate [2]
UCCUGGAACAGGUAGCAUAGUAUUUAGUUA,0.209 ± 0.016,0.00531 ± 0.0016
UCCUGGAACAGCUUCGAUAGUAUUUAGUAA,0.167 ± 0.019,0.00446 ± 0.0025
UCCUGGAUGAGCUUGCUUUGUAUUUAGUUA,0.0408 ± 0.01,0.00403 ± 0.0028
UCCUGGAUGUCGAUGCAUAGUGUUUAGUUA,0.0372 ± 0.0094,0.0049 ± 0.0026
UCCUGCUACAGCUACGAUAGUAUUUAGUUA,0.243 ± 0.02,0.00263 ± 0.0024
UCCUGGAUGAGCUUGCAAGUAUUUAGUUA,0.0177 ± 0.0056,0.00379 ± 0.0026
UCCUGGAUGAGCUUGCAUAGUGAUUUAGUUA,0.00836 ± 0.0043,0.00434 ± 0.0027
UCCUGGAUGUCCUUGCAAAGUAUUUAGUAA,0.0311 ± 0.0099,0.00418 ± 0.0019
UCCUGGAUGUGCUUGAAUAGUAUUUAGUUA,0.127 ± 0.013,0.00936 ± 0.0025
UCCUGGUACAGCUUGAUAGUAUUUAGUUA,0.0803 ± 0.011,0.00786 ± 0.0031
UCCUGGAUGAGCAUGCAUAGUUUUUAGUUA,0.0197 ± 0.0099,0.00788 ± 0.0023
UCCUGGAUCAGCUUGGAUAGUAUUAAGUUA,0.162 ± 0.027,0.00386 ± 0.0022
UCCUGGAUGUCGUUGCAUAGUAUGUUAGUUA,0.203 ± 0.042,0.00861 ± 0.0031
UCCUGGAUGUCGUUGGCAUAGUAUUUAGUUA,0.0621 ± 0.015,0.0049 ± 0.003
UCCUCCUACAGCUUCCUUAGUAUUUAGUUA,0.216 ± 0.025,0.00443 ± 0.002
UCCUGGUACAGCUUGGUAAGUAUUUAGUAA,0.18 ± 0.034,0.00367 ± 0.0027
UCCUGGAUGUGGAAGCAUAGUAUUUAGUUA,0.026 ± 0.0048,0.00344 ± 0.0029
UCCUGGAUGAGCUAGCAUAGUUUUUAGUUA,0.0185 ± 0.0066,0.00507 ± 0.0028
UCCUGGAUCUGCUAGCAUAGUAUUUAGUUA,0.168 ± 0.014,0.00596 ± 0.0019
UCCUGGUACAGCUUGCUAAGUAUUUAGUUA,0.123 ± 0.015,0.00432 ± 0.0026
